# Bioassay records from PubChem BioAssay.
# This is a sample that favours compounds with a hit; in the whole collection about 1.5% have one here.
# LANA DNA inh: inhibitors of KSHV C-LANA binding to DNA, primary screen, biochemical, fluorescence polarization, FAM-LBS DNA, MBP-C-LANA, single point; inhibition, % at 9 µM; Kaposi's sarcoma herpesvirus LANA C-terminal domain (residues 932-1162) DNA binding; actives 0.078% (n = 340,000); AID 504423, 2011;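 active = highest replicate inhibition at or above 60% at 9 µM, even if other replicates fall short; inactive = all replicates below 60% inhibition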;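 also: 0% = neutral control wells and 100% = 4 µM acridine orange control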
# GLD-1 TGE inh: GLD-1/TGE RNA complex disruptors, primary screen, biochemical, fluorescence polarization; Female germline-specific tumor suppressor gld-1 (Caenorhabditis elegans), Q17339; purified GLD-1 + fluorescein TGE RNA; inhibition, % at 5.96 µM; actives 0.44% (n = 320,000); AID 2280, 2010;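 active = percent inhibition above a per-plate cutoff, the plate mean of test compounds plus 3 SD, cut at about 30% in these data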;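 also: 0% = DMSO wells with GLD-1 and probe and 100% = wells lacking GLD-1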
# Target sequence (Q17339 whole entry, looked up): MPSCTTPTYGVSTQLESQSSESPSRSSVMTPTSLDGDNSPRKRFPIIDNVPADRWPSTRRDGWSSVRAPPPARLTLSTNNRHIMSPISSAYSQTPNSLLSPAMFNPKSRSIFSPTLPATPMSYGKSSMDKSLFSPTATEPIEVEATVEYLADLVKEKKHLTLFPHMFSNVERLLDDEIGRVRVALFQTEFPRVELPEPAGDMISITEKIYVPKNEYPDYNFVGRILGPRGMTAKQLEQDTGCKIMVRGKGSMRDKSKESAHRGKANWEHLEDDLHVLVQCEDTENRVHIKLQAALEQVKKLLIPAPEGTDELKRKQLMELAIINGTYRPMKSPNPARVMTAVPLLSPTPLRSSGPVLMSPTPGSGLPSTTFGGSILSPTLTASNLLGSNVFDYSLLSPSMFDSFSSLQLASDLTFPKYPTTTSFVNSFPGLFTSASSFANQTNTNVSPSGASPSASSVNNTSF
# E coli Lon inh: inhibitors of E. coli Lon protease, primary screen, biochemical, fluorescence polarization; P0A9M0; purified E. coli Lon protease; inhibition, % at 7.94 µM; actives 0.42% (n = 360,000); AID 602123, 2011; in the data active = inhibition above about 13%, passing the limit was not always enough;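 also: 0% = enzyme with probe and DMSO and 100% = no enzyme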
# EBV gp42 block: Epstein-Barr virus gp42 inhibitors, primary screen, biochemical, uHTS, fluorescence polarization. actives 0.42% (n = 220,000). Glycoprotein 42 (Epstein-Barr virus (strain AG876)), Q1HVG2. AID 1085, 2008. Fluorescence polarization binding assay, mP read-out. inhibition, % (tested at 21.74 µM); in the data active = inhibition above about 50%
# Target sequence (Q1HVG2 whole entry, looked up): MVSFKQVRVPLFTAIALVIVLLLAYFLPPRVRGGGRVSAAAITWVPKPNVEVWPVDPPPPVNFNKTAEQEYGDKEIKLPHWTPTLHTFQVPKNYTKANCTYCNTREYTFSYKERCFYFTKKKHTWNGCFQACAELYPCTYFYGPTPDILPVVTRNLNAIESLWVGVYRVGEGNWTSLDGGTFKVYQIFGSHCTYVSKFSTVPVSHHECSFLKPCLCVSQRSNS
# LANA-H2B inh: blockers of LANA interaction with H2A/H2B – biochemical, FP readout, HTS, primary screen; cell-free LANA-H2A/H2B peptide, fluorescence polarization; inhibition, % (concentration not given with the values); actives 0.6% (n = 320,000); Protein LANA1 (Human herpesvirus 8 type P (isolate GK18)), Q9QR71; in the data active = inhibition mostly above about 10%, no sharp cut-off; inactive = mostly below about 6.7%
# Keap1-Nrf2 PPI: Keap1-Nrf2 protein-protein interaction inhibitors, primary screen, biochemical, fluorescence polarization, single point | Kelch-like ECH-associated protein 1 (Homo sapiens), Q14145 | Keap1 Kelch-Nrf2 peptide fluorescence polarization, 1536-well | inhibition, % at 9.4 µM | actives 0.15% (n = 340,000) | AID 504523, 2011; in the data active = inhibition above about 12%;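 also: human Keap1 Kelch domain with fluorescein labeled Nrf2 9mer peptide probe; 0% = neutral control wells and 100% = peptide positive control; higher means more block of Keap1 binding to Nrf2 peptide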
# An asterisk follows results filed as active; ? = inconclusive; . = no result shown; + = active, no number.
SMILES,LANA DNA inh,GLD-1 TGE inh,E coli Lon inh,EBV gp42 block,LANA-H2B inh,Keap1-Nrf2 PPI
CC(C)OC(=O)c1c2c(n3ccccc13)C(=O)c1ccccc1C2=O,24.7,-6.9,-2.5,87.6*,1.4,?
O=C(CSc1ccccc1F)Nc1ccc(N2CCOCC2)cc1,-0.8,2.2,8.2,.,18.1*,-0.9
COc1ccc(CN2C(=NC(=O)c3ccccc3)SC3CS(=O)(=O)CC32)cc1OC (stereo unspecified),0.6,-11.5,2.1,.,1.7,2.2
CN(C)C1(CNC(=O)C2CCC(=O)N(Cc3ccc(Cl)cc3)C2)CCCCC1 (stereo unspecified),-0.7,9.0,1.0,.,11.2*,2.0
COc1ccc2[nH]c3c(c2c1)CCN1C(=O)C(CC(=O)NC(C)(C)C)C[C@H](C(=O)N2CCCCC2)[C@@]31CCc1ccccc1 (stereo partly specified),-1.3,.,-10.0,.,.,-2.5
O=C(COc1ccc([N+](=O)[O-])cc1)NNC(=O)Nc1ccc([N+](=O)[O-])cc1,0.6,-4.3,0.4,.,-0.6,-7.5
CN(CC(=O)Nc1cccc(F)c1)C(=O)c1cn(-c2ccccc2)nc1-c1ccc(Cl)cc1,0.0,4.0,-1.1,.,155.7*,0.4
CCc1ccccc1NC(=O)CSc1ccsc1[N+](=O)[O-],-0.2,3.7,-5.0,43.5,4.1,-0.1
CC(=O)C[C@H](O)CC(=O)[C@@H]1OC(=O)[C@H](C)C/C=C\Cc2ccccc21,0.5,1.9,-5.0,.,+,-3.4
COc1ccc(NC(=O)c2c(NC(=O)CNCC(C)C)sc3c2CCC3)c(OC)c1,8.2,7.2,-3.3,-13.4,-1.7,3.7
CC[C@]12c3[nH]c4ccccc4c3CCN1C(=O)C(CC(=O)NC(C)(C)C)C[C@@H]2C(=O)N1CCN(C(=O)C2CC2)CC1 (stereo partly specified),-2.0,1.2,0.8,.,182.6*,0.4
COC(=O)[C@@]1(Cc2ccc(F)cc2)[C@H]2c3cc(C(=O)N4CCCC4)n(CCc4ccccn4)c3C[C@H]2CN1C(=O)c1ccccc1,.,5.6,.,9.4,17.9*,.
CC1CCCN(C(=O)COC(=O)CNC(=O)c2sc3ccccc3c2Cl)C1 (stereo unspecified),0.9,3.8,-9.4,.,0.6,-0.6
CCOC(=O)c1c(C)[nH]c(C(=O)OCC(=O)N2CCN(S(=O)(=O)c3ccc(C)cc3C)CC2)c1C,1.3,9.2,-1.6,.,122.3*,0.7
CC(C)(C)c1ccc(C(=O)OCC(=O)NC2CC2)cc1,-1.2,.,-11.1,.,.,1.4
COc1ccc(S(=O)(=O)N2CCCN(S(=O)(=O)c3ccc(OC)cc3C)CC2)c(C)c1,-0.9,2.1,-1.8,16.1,3.5,-2.6
C=CCNC(=O)C(C#N)c1nc2ccccc2nc1N1CCCCCC1 (stereo unspecified),18.6,57.4*,13.2,40.4,-3.6,-5.0
CCOC(=O)C1=C(Cc2ccc(C)cc2)C(=O)c2ccccc2C1=O,.,42.8*,.,-2.9,4.4,.
CCOC(=O)NCc1ccc2c(c1)cc(C)n2C,-1.2,21.9,4.0,-2.8,-2.1,-1.5
CC(C)Nc1ncnc2c1ncn2[C@H]1CN(CCN2CCOCC2)C[C@@H](CO)O1,.,.,-1.4,.,.,.
O=C(O)c1ccc(N2CCCCCC2)c(N2C(=O)c3ccccc3C2=O)c1,0.9,4.3,0.3,-7.3,-12.1,1.9
O=C1NC[C@H](CCCCN2C[C@H](Cc3ccccc3)N(CCc3ccc(O)cc3)C(=O)C2=O)N(CCc2ccc(O)cc2)C1=O,.,.,-9.7,.,.,.
COc1ccc(N/C=C/C(=O)c2ccc(C)cc2)c([N+](=O)[O-])c1,1.1,6.9,-9.6,.,-4.2,-1.2
Cc1ccccc1NC(=O)Cc1nc(COC(=O)CCC(=O)c2ccccc2)cs1,4.5,6.4,-2.0,.,104.4*,7.8
CC(=O)Nc1ccc(NC(=O)CSc2ccc(C(F)(F)F)cc2[N+](=O)[O-])cc1,-1.6,-6.1,-6.0,-19.3,3.2,0.4
SMILES,LANA DNA inh,GLD-1 TGE inh,E coli Lon inh,EBV gp42 block,LANA-H2B inh,Keap1-Nrf2 PPI
Cc1cccc(NC(=O)c2nc[nH]c2C(=O)NC2CCN(C(=O)OC(C)(C)C)CC2)c1,1.4,2.6,-3.6,.,0.0,-2.3
COc1ccc(S(=O)(=O)N2CCCCC2)cc1NC(=O)CNc1ccccc1C(C)=O,-0.6,-2.5,-4.7,.,-1.4,-3.0
O=C(NCCS(=O)(=O)N1CCN(c2ccccc2)CC1)C1CC1,-0.9,-1.1,1.0,.,-0.9,-3.3
CCOC(=O)c1c(C)[nH]c(C)c1C(=O)CSc1nc2ccccc2n1CC,0.4,-0.4,-9.9,122.0*,1.0,-7.0
Cc1ccc(NC(=O)CN(C)C(=O)c2cc3c(s2)CCCCC3)cc1,0.7,-7.4,-0.3,.,21.4*,-0.4
Cc1cccc(OCC2=NS(=O)(=O)c3ccccc3N2)c1,0.3,0.3,6.4,-10.6,-0.3,1.0
Oc1cccc(/C=N/NC(=S)Nc2cccnc2)c1O,-0.3,5.5,0.0,-0.9,197.2*,-2.7
CCc1ccc(N(CC(=O)NC2CCCCC2)C(=O)CNC(=O)c2ccco2)cc1,3.2,1.8,-5.4,.,-8.5,-1.0
CC1(C)CCCN(C(=O)c2coc(=O)c(Br)c2)C1,64.0*,.,-6.3,52.0*,.,-3.7
c1ccc(-n2cc(CN3CCCC(CN4CCCC4)C3)c(-c3ccc4c(c3)OCO4)n2)cc1 (stereo unspecified),-1.2,-3.0,-0.9,-27.3,21.2*,-4.2
O=C(c1ccco1)N1CCN(CC(O)COc2ccc3oc4ccccc4c3c2)CC1 (stereo unspecified),1.1,2.3,-1.0,-26.2,2.2,-6.3
C[N+]1(C)CCC(=C(c2ccccc2)c2ccccc2)CC1,0.0,-1.4,-7.6,.,15.3*,-0.2
CC(=O)Nc1ccc(C(=O)OCCc2ccccc2)cc1,-1.9,-2.6,4.0,.,14.7*,-10.9
CC1=C(C(N)=O)C(c2ccc(Br)cc2)n2nc(CCCO)nc2N1 (stereo unspecified),1.8,-41.4,2.2,.,15.8*,-2.4
O=C1OC2(c3ccccc31)c1cc(I)c(O)c(I)c1Oc1c2cc(I)c(O)c1I,.,51.0*,.,.,-176.5,.
CCO[C@@H]1OC(C(=O)N2CCN(Cc3ccc4c(c3)OCO4)CC2)=C[C@H](c2csc3ccccc23)[C@H]1CCCO,-0.7,-2.6,-7.1,1.5,13.8*,-4.6
CCCCCCCCOc1ccc(C(=O)O)cc1,2.6,3.6,8.2,.,111.7*,-0.8
O=C(c1coc(=O)c(Br)c1)N1CCC(C(O)(c2ccccc2)c2ccccc2)CC1,0.0,0.3,-3.4,-2.7,0.7,-0.2
COc1ccc(N2CCN(CCNC(=O)CCCn3c(=O)[nH]c4cc(Cl)ccc4c3=O)CC2)cc1,7.2,-1.1,4.2,-8.2,19.5*,-9.9
COc1ccc(Cn2c(N)c(C#N)c3nc4ccccc4nc32)cc1OC,-1.3,-10.2,-2.6,-12.0,-1.2,-1.5
Cc1ccc2c(c1)c(=O)c(Br)c(C)n2Cc1ccccc1,-1.0,-9.4,-4.4,-4.3,-6.4,0.0
